The source of these data is PubChem BioAssay.

The assay is described as follows: S6 kinase pathway phospho-S6 level changes – cell-based, A549, cytoblot, luminescence, serum-stimulated, primary screen (AID 1158).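 Further: serum-stimulated A549 lung adenocarcinoma cells; signal is phosphorylated S6 detected by cytoblot immunostaining with HRP secondary.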 The note with it: 5 h, higher = more signal.
`COC(=O)[C@H]1COC(c2ccc(OCCCO)cc2)=N1` yielded a z-score of -0.0797. In turn, `O=C1[C@H]2[C@H]3[C@H](O)[C@H](O)CC(=NOC[C@@H](O)COCc4ccco4)[C@H]3CC[C@H]2C(=O)N1Cc1ccc2c(c1)OCO2` gave a z-score of -0.552. Take `CC[C@@H](c1ccccc1)n1c(=O)n2n(c1=O)[C@H]1[C@H](O)[C@@H]3O[C@@H]3C(=NOCC=C(C)CCC=C(C)C)[C@H]1CC2`: the z-score is -0.45.

The molecule `C[C@@H](c1ccccc1)N1C(=O)[C@H]2[C@H]3[C@H](O)[C@H](O)CC(=NOC[C@@H](O)COCc4ccco4)[C@@H]3CC[C@H]2C1=O` displayed a z-score of 0.403.

As for `CO[C@H]1O[C@H](CO)[C@@H](OC(=O)Nc2ccc3c(c2)OCO3)[C@H](OC(=O)Nc2ccccc2-c2ccccc2)[C@@H]1OC(=O)Nc1ccccc1-c1ccccc1`, the z-score is -0.0879.

`NCCCCCNC(=O)[C@@H]1C[C@@H]2C(=O)N3CCC[C@H]3C(=O)N2[C@@H]1c1cccc(OCCO)c1` displayed a z-score of 0.0413.

For `C[C@@H]1C=CCC(=O)OC[C@H](C)C(=O)N2CCC[C@H]2C(=O)OC1`, the z-score was -0.39. On to `CCCC=C(CCC)[C@@H](NC(=O)c1ccc(-c2ccccc2)cc1)c1ccc(C(=O)OC)cc1`, for which the z-score stood at 0.692. `CCOC(=O)[C@H](Cc1ccccc1)NC(=O)CCC1CC(OC(=O)NCc2ccc3c(c2)OCO3)CC2(CCCC(COC(=O)NCC3CCCCC3)O2)O1` (stereo not given in full) yielded a z-score of 0.236. Consider `COc1ccc(COC(=O)NN=C2C[C@@H](O)[C@@H](O)[C@@H]3[C@@H]4C(=O)N(c5ccc(F)cc5F)C(=O)[C@@H]4CC[C@@H]23)cc1`, for which the z-score was 0.281. The figure for `CC(C)[C@@H](OCc1ccccc1)[C@H](C)C=NO[C@H](C)c1cn([C@H](CO)Cc2ccccc2)nn1` is 1.99; for `COC(=O)[C@H](C)NC(=O)CCC1CC(OC(=O)NCc2cccc3ccccc23)CC2(CCCC(COC(=O)NCCc3ccc(Cl)cc3)O2)O1` (stereo not given in full) it is 0.362. As to `COc1ccc(-c2nc3c(c4c2C[C@H](C)OC4)CN(CCC(C)C)CC3)cc1`, the z-score is -0.0895. Molecule `O=C(NN=C1C[C@@H](O)[C@@H](O)[C@@H]2[C@@H]3C(=O)N(c4cccc(Oc5ccccc5)c4)C(=O)[C@@H]3CC[C@H]12)OCc1ccccc1` came in with a z-score of -0.738. The molecule `CCOC(=O)CCN1C(=O)[C@H]2[C@H]3[C@H](O)[C@H](O)CC(=NNC(=O)OCc4ccc(OC)cc4)[C@@H]3CC[C@H]2C1=O` yielded a z-score of -0.587.

Molecule `CCN1C(=O)[C@H]2[C@H]3[C@H](O)C=CC(=O)[C@@H]3CC[C@H]2C1=O` showed a z-score of 0.176. The figure for `C=C(CCCC)C(=O)CC[C@@H](OC(C)=O)c1cccc(OCCO)c1` is 0.0149; for `O=C1C[C@]2(c3ccc([N+](=O)[O-])cc3)C(=O)N(CCN3CCOCC3)c3cc(CO)ccc3[C@H]2N1CC12CC3CC(CC(C3)C1)C2` it is 0.349. With `[N-]=[N+]=NCc1ccccc1[C@@H]1OC(c2ccc(OCCCO)cc2)=N[C@]1(Cc1ccccc1)C(=O)N1CCOCC1`, the z-score came to 0.131. Consider `CC(C)N1CC=CC23O[C@@H]4C=CCCOC(=O)C4[C@H]2C(=O)N(CCCCCCO)[C@@H]3C1=O` (stereo not given in full), for which the z-score was 0.342. Take `CCCNC(=O)[C@@H]1c2ccccc2C(=O)N(Cc2ccccc2Cl)[C@H]1c1ccc(CO)cc1`: the z-score was 0.335. In turn, `CCN1C(=O)[C@H]2[C@H]3[C@H](O)[C@H](O)CC(=NOCc4ccccc4)[C@H]3CC[C@H]2C1=O` showed a z-score of 0.9. As to `C[C@H](c1ccccc1)N1C(=O)[C@H]2[C@H]3[C@H](O)[C@H](O)CC(=O)[C@@H]3CC[C@H]2C1=O`, the z-score is -0.448. The result for `COC(=O)C1=C(C)[C@@H](O)[C@@H](C)[C@H](c2c(OC)c(OC)c(C)c(OC)c2OC)O1` reads -0.468; that for `CC(=O)OC[C@H]1O[C@H](CC=NOC[C@@H](C)[C@H](OCc2ccccc2)C(C)C)C=C[C@@H]1OC(C)=O`, -0.0212.
